The values that follow come from PubChem BioAssay (NCATS).

The structures appear in SMILES notation. Records with an inconclusive call do not appear. Calls of active or inactive are those of the source. Unless noted, calls come from the whole dose curve; as a rule, active = well fitted curve in the direction sought with a large enough effect; inconclusive = small, poorly fitted or top-dose-only effect, or another doubt; inactive = no such curve, though single readings can be large; an effect the other way counts as inactive or inconclusive.

In assay [1] the target is Calcium and integrin-binding protein 1 (Homo sapiens) (UniProt Q99828). In words: Primary qHTS for Identification of Calcium Integrin Binding Protein 1 (CIB1) Competitor (AID 1508620). Note: top concentration of the series differs between compounds; % is set by controls: 0 for no effect and ±100 for the full control effect. The method, boiled down: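 Fluorescence polarization competition: GST-tagged CIB1 (1 uM final) preincubated with compound 15 min at room temperature, then FITC-labelled alphaIIb peptide (100 nM final) added. After 15 min at room temperature, polarization read at Ex 480/Em 540.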
Chain of Calcium and integrin-binding protein 1 (Homo sapiens) (Q99828 whole entry, looked up): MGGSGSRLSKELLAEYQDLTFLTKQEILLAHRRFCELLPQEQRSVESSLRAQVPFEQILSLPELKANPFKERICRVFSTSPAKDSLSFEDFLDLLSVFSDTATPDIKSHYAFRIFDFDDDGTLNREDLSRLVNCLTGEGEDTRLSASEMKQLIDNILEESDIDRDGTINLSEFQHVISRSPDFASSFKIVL
(In general: qHTS replaces the single test concentration by a dilution series.)

Assay [2] can be described thus: A High-Content qHTS Against Drug Library for the Identification of Small Molecules that Inhibit DYT1 Early Onset Primary Dystonia-Associated Cell Pathology (AID 1645839; calls by dose curve). The method, boiled down: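 Flp-In T-REx 293 cells with tetracycline-inducible EGFP-delE hTOR1A (WT EGFP-hTOR1A as reference), 800 cells/well; compound added with tetracycline, 48 h at 37 C. Fixed, permeabilized cells imaged; %pathology (punctate TorsinA) primary, cell count counterscreen.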

The target of assay [3] is Cytochrome P450 2D6 (Homo sapiens) (UniProt P10635). The assay is described as follows: Cytochrome P450 family 2 subfamily D member 6 (CYP2D6) small molecule antagonists: luciferase biochemical (cell-free) qHTS assay (AID 1645840; active = well fitted curve in the direction sought with a large enough effect in the repeat runs; an effect the other way counts as inactive or inconclusive; note: nearly all actives have a fitted effect of over 55% in size; note: potency is the fitted concentration of half-maximal effect; for activity change, negative = inhibition: % is set by controls: 0 for no effect and ±100 for the full control effect). The method, boiled down: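 P450-Glo luminescent screen: recombinant CYP2D6 enzyme–proluciferin substrate mix preincubated with compound 10 min at room temperature, then NADPH regeneration added for 1 h at room temperature. Detection reagent added for 20 min; luciferin light read as relative luminescence units.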
Chain of Cytochrome P450 2D6 (Homo sapiens) (P10635 whole entry, looked up): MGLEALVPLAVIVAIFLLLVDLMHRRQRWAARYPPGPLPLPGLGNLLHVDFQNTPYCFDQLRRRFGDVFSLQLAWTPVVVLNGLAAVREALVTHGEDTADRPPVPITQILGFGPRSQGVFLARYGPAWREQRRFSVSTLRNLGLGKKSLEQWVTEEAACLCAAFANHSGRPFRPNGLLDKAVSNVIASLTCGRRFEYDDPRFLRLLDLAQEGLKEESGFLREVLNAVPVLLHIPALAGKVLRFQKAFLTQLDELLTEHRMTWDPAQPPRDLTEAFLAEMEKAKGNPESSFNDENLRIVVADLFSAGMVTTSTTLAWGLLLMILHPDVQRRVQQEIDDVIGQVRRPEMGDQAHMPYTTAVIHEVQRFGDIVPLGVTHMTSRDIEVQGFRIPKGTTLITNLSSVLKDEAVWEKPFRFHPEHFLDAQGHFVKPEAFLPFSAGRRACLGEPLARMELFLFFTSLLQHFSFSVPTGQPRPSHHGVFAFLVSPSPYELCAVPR

Assay [4] deals with Cytochrome P450 3A4 (Homo sapiens) (UniProt P08684). The assay is described as follows: Cytochrome P450 family 3 subfamily A member 4 (CYP3A4) small molecule antagonists: luciferase qHTS assay (AID 1645841; active = well fitted curve in the direction sought with a large enough effect in the repeat runs; an effect the other way counts as inactive or inconclusive; note: nearly all actives have a fitted effect of over 45% in size). The essentials: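 P450-Glo CYP3A4 enzyme with proluciferin substrate preincubated 10 min with compound at room temperature, then NADPH regeneration 1 h. Luciferin detection reagent added for 20 min; luminescence recorded. Ketoconazole positive control.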
Chain of Cytochrome P450 3A4 (Homo sapiens) (P08684 whole entry, looked up): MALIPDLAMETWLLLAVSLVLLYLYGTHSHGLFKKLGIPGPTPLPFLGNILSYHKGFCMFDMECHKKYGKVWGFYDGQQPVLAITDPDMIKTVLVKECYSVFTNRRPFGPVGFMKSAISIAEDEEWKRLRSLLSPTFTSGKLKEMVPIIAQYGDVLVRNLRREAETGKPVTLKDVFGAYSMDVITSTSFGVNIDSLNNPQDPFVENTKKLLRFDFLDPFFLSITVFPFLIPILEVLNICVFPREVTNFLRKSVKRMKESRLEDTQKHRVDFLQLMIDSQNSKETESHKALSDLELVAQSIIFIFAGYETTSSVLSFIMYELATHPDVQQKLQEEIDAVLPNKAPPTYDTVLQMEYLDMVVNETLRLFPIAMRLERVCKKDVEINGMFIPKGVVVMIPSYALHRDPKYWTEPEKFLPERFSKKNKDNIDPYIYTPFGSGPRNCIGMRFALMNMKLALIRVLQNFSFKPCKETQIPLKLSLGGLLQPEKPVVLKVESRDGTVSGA

In assay [5] the target is Cytochrome P450 2C9 (Homo sapiens) (UniProt P11712). In words: Cytochrome P450 family 2 subfamily C member 9 (CYP2C9) small molecule antagonists: luciferase biochemical (cell-free) qHTS assay (AID 1645842; active = well fitted curve in the direction sought with a large enough effect in the repeat runs; an effect the other way counts as inactive or inconclusive; note: nearly all actives have a fitted effect of over 55% in size; note: potency is the fitted concentration of half-maximal effect; for activity change, negative = inhibition: % is set by controls: 0 for no effect and ±100 for the full control effect). The essentials: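 Luminescence, after 20 min with luciferin detection reagent, reflected CYP2C9 turnover during a 1 h NADPH-driven reaction at 37C. Enzyme-substrate mix contained 0.4% bovine serum albumin and was preincubated with compound 10 min at room temperature.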
Chain of Cytochrome P450 2C9 (Homo sapiens) (P11712 whole entry, looked up): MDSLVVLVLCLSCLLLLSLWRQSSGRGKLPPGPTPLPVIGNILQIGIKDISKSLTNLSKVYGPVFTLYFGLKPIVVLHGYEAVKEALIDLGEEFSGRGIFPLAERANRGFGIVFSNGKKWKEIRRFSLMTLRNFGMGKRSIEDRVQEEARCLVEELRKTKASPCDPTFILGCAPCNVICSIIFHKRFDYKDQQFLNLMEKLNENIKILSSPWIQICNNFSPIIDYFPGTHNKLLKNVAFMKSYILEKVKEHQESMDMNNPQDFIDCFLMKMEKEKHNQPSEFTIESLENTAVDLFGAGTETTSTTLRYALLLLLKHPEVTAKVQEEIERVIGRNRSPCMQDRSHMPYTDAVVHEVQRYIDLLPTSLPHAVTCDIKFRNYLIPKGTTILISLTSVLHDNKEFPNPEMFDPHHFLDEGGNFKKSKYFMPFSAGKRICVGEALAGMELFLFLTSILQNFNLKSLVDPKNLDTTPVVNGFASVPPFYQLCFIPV

Assay [6] can be described thus: Cytotoxicity counterscreen for inhibitors of SARS-CoV-2 cell entry (AID 1645845; calls by dose curve; note: nearly all actives have a fitted effect of over 50% in size). The essentials: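 HEK293-ACE2 cells (Expi293F stably expressing human ACE2) seeded overnight, then compound for 1 h plus 48 h at 37C. Viability as ATP content by luminescence; normalized to wells with cells and media-only wells.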
For orientation: Counterscreens check selectivity or assay interference.

The nature of assay [7]: Primary qHTS to identify inhibitors of SARS-CoV-2 cell entry (AID 1645846; calls by dose curve; note: nearly all actives have a fitted effect of over 45% in size; note: potency is the fitted concentration of half-maximal effect). The conditions noted are these: activity change, negative = inhibition: at 57.1 µM (top of the series) unless noted. The method, boiled down: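 Using luciferase-reporting pseudoviruses carrying Wuhan-Hu-1 spike, the screen tracks entry into stably ACE2-expressing cells over 48 hr. Activity is expressed relative to spike particles versus particles lacking any fusion protein.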

Assay [8] can be described thus: Primary qHTS for inhibitors of nuclear receptor binding SET domain protein 2 (NSD2) in an isogenic RCH-ACV NSD2 p.E1099K mutant (9B) (AID 1645876). Note: nearly all actives have a fitted effect of over 70% in size. Note: potency is the fitted concentration of half-maximal effect.
Assay [9] is described as follows: Primary qHTS for inhibitors of nuclear receptor binding SET domain protein 2 (NSD2) in an RCH-ACV wild type WT cells (2C) (AID 1645877). Note: nearly all actives have a fitted effect of over 70% in size.
A short description of assay [10]: Counterscreen qHTS for small molecule stabilizers of the endoplasmic reticulum resident proteome: GLuc-NoTag assay (AID 1508627).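 Note: 0% = thapsigargin alone and -100% = DMSO vehicle control.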 The essentials: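 SH-SY5Y cells stably expressing constitutively secreted GLuc without SERCaMP tag, exposed to compound for 19 hr, then to 100 nM thapsigargin for 4 hr at 37C. Medium luciferase was read by coelenterazine luminescence without lysis.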

Assay [11] can be described thus: Confirmatory qHTS for small molecule stabilizers of the endoplasmic reticulum resident proteome: Secreted ER Calcium Modulated Protein (SERCaMP) assay (AID 1508628). Note: % is set by controls: 0 for no effect and ±100 for the full control effect; nearly all actives have a fitted effect of over 40% in size. The essentials: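 SH-SY5Y cells stably expressing GLuc-SERCaMP, treated 16 h with compound (primary 1.53, 7.67, 38.3 uM; confirmation 11 concentrations, up to 76.6 uM), then 100 nM thapsigargin for 4 h. Secreted Gaussia luciferase in medium read by coelenterazine luminescence.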

Assay [12] is described as follows: Primary qHTS for small molecule stabilizers of the endoplasmic reticulum resident proteome: Secreted ER Calcium Modulated Protein (SERCaMP) assay (AID 1508630). Note: % is set by controls: 0 for no effect and ±100 for the full control effect. The essentials:
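GLuc-SERCaMP-expressing SH-SY5Y cells, pretreated 16 h with compound, are challenged with thapsigargin to empty ER calcium stores; after 4 h, coelenterazine is added directly to the medium and luminescence is imaged.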

For assay [13], the target named is Rap guanine nucleotide exchange factor 3 (Homo sapiens) (UniProt O95398). In words: Confirmatory qHTS for agonist of cAMP-regulated guanine nucleotide exchange factor 3 (EPAC1) (AID 1645881).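 Note: EPAC1 catalysed release of BODIPY-GDP from Rap1B seen as fluorescence loss; 100% = effect of cAMP agonist control; nearly all actives have a fitted effect of over 75% in size.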
Chain of Rap guanine nucleotide exchange factor 3 (Homo sapiens) (O95398 whole entry, looked up): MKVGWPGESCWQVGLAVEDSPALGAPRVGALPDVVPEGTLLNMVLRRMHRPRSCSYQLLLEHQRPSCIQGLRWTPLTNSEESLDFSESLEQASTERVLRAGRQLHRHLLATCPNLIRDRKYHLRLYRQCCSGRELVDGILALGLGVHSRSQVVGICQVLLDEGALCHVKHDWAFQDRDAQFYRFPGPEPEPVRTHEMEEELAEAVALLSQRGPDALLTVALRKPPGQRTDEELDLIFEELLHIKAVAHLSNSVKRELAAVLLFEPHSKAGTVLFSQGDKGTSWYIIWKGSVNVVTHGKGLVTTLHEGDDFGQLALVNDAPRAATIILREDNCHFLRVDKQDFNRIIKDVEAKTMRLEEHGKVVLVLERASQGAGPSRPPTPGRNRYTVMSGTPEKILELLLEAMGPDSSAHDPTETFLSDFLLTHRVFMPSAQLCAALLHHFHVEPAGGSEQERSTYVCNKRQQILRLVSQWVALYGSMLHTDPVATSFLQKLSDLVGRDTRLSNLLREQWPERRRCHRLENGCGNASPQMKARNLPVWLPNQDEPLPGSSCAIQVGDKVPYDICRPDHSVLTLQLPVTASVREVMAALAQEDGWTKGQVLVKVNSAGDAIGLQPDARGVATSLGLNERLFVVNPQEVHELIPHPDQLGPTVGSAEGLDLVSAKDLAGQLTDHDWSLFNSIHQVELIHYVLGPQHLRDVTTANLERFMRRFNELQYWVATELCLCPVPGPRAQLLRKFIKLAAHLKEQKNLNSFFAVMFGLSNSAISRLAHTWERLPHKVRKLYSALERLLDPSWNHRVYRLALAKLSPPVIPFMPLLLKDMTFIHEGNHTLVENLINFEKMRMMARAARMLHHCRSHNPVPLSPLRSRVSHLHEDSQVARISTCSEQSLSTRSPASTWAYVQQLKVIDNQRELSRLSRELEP
In assay [14] the target is Rap guanine nucleotide exchange factor 4 (Homo sapiens) (UniProt Q8WZA2). The assay is described as follows: Confirmatory qHTS for agonist of cAMP-regulated guanine nucleotide exchange factor 4 (EPAC2) (AID 1645884).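 Note: nucleotide exchange releases bodipy-GDP from Rap1 and this lowers its fluorescence; % is set by controls: 0 for no effect and ±100 for the full control effect; nearly all actives have a fitted effect of over 65% in size.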
Chain of Rap guanine nucleotide exchange factor 4 (Homo sapiens) (Q8WZA2 whole entry, looked up, the tested form may be a part): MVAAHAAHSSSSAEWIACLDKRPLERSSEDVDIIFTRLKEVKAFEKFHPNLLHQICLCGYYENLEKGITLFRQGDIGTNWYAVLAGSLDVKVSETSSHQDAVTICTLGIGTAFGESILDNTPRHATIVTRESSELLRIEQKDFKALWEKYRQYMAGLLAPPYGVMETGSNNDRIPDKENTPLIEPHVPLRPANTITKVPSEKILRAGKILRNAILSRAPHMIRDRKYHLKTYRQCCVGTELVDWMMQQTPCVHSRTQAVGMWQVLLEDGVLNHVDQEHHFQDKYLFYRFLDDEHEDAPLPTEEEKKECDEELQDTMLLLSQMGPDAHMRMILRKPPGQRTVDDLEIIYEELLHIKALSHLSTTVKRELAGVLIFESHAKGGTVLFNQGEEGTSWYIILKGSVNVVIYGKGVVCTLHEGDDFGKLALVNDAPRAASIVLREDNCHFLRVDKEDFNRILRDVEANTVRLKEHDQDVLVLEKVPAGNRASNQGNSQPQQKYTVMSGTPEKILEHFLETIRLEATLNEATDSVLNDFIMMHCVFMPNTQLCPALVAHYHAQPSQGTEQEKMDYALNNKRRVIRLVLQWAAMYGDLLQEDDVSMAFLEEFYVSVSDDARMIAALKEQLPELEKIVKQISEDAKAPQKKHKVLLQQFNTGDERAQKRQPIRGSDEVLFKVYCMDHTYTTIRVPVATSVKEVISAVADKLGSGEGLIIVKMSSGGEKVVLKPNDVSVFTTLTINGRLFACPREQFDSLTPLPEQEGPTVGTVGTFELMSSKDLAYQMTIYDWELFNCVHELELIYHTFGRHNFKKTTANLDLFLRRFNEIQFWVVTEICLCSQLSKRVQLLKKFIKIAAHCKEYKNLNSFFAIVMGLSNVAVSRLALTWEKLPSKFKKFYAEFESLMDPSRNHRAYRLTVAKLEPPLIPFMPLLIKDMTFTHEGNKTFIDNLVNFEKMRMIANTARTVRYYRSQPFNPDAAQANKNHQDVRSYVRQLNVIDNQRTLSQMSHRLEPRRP
A short description of assay [15]: Confirmatory qHTS to identify inhibitors of SARS-CoV-2 cell entry (AID 1645844; calls by dose curve; note: potency is the fitted concentration of half-maximal effect; nearly all actives have a fitted effect of over 45% in size). The method, boiled down: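 HEK293-ACE2 cells were pretreated 1 h with compound, then infected with MLV-based pseudoparticles bearing C-terminally truncated Wuhan-Hu-1 spike for 48 h at 37C; luciferase luminescence normalized to spike PP and bald PP wells.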
The nature of assay [16]: VSVG counterscreen qHTS to identify inhibitors of SARS-CoV-2 cell entry (AID 1645847; calls by dose curve; note: potency is the fitted concentration of half-maximal effect; nearly all actives have a fitted effect of over 65% in size). The essentials: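 Entry of VSV-G pseudotyped particles into human ACE2-expressing HEK293 cells was measured by luciferase luminescence 48 h after infection, with compound added 1 h beforehand.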

As for `O=[N+]([O-])O[C@H]1CO[C@H]2[C@@H]1OC[C@H]2O[N+](=O)[O-]`, the Potency result in [1], in assay [3], in assay [4], in assay [5], in assay [6] and in [8] was “inactive” throughout. Also, the Potency result in assay [9] was “inactive”. Further, the outcome in [2] was inactive. The activity change, negative = inhibition in assay [7] is -33.3%.
As for `Nc1ccccc1C(=O)O`, the Potency entry in assay [1], in assay [3] and in assay [5] was “inactive” in each case. Besides, the result in assay [2] was inactive.
As for `COc1cc(OC)c(OC)cc1C=O`, the Potency entry in [1], in assay [3], in assay [5], in [8] and in assay [9] was “inactive” in each case. Further, the call in assay [2] was inactive.
On to `CC(C)NC(C)C`, for which the Potency result in assay [1], in [3], in [5], in assay [6], in assay [7] and in [8] was “inactive” throughout. Besides, the Potency result in assay [9] was “inactive”. Besides, in assay [2], the molecule was classed as inactive.
As to `O=c1oc2ccccc2c(O)c1Cc1c(O)c2ccccc2oc1=O`, the call in assay [10] and in assay [2] was inactive. Besides, the Potency entry in assay [11], in assay [6] and in [7] was “inactive” throughout. In addition, the Potency in assay [8] was 21.1 µM (active).
As for `CCN[C@@H](C)Cc1ccccc1`, the Potency result in [1], in assay [5], in assay [8] and in assay [9] was “inactive” in each case. Further, the outcome in assay [2] was inactive. In addition, the Potency in assay [3] is 6.28 µM (active).
Take `CC(=O)OCC1=C(C(=O)O)N2C(=O)[C@@H](N)[C@H]2SC1`: the Potency entry in assay [1], in assay [5], in assay [8] and in assay [9] was “inactive” each time. The call in [2] was inactive. The Potency in assay [3] is 5.35 µM (active).
In the case of `C#CC(O)(C=CCl)CC` (configuration not stated), the Potency entry in assay [1], in assay [3], in assay [5], in assay [6], in assay [8] and in assay [9] was “inactive” in each case. Moreover, the molecule was classed as inactive in assay [2]. For the same molecule, the activity change, negative = inhibition in assay [7] was -20.1%.
As to `C=CCC1([C@H](C)CCC)C(=O)NC(=O)NC1=O`, the Potency entry in assay [1], in assay [3] and in [5] was “inactive” in each case. Also, the molecule was classed as inactive in [2].
With `CC(Cc1ccccc1)NCCn1cnc2c1c(=O)n(C)c(=O)n2C` (configuration not stated), the Potency result in [1], in assay [5], in [8] and in assay [9] was “inactive” each time. Also, the outcome in [2] was inactive. For the same molecule, the Potency in assay [3] is 7.01 µM (active).
In the case of `Clc1ccccc1N1CCNCC1`, the Potency entry in assay [1], in assay [4], in assay [5], in [8] and in [9] was “inactive” each time. Also, in assay [2], the outcome was inactive. For the same molecule, in assay [3], the Potency was 13.8 µM (active).
In the case of `Oc1ccc(Cl)cc1`, the molecule was called inactive in [2]. Further, the Potency result in assay [3], in assay [5], in assay [6], in assay [8] and in assay [9] was “inactive” each time.
With `O=c1c(C2CC(c3ccc(-c4ccc(Br)cc4)cc3)Cc3ccccc32)c(O)sc2ccccc12` (configuration not stated), the Potency result in assay [12] and in [3] was “inactive” in each case. Besides, the values for the Potency in assay [5] and in assay [7] were 9.77 µM (active) and 14.1 µM (active), respectively.
For `CN1CC[C@]23c4c5ccc(O)c4O[C@H]2[C@@H](O)CC[C@H]3[C@H]1C5`, the Potency entry in [1], in assay [5], in assay [8] and in assay [9] was “inactive” each time. The result in assay [2] was inactive.
Take `CC(=O)C1CCOC1=O` (configuration not stated): the Potency entry in [1], in assay [3], in assay [5], in assay [8] and in assay [9] was “inactive” each time. Besides, in assay [2], the molecule was called inactive.
Regarding `COP(=S)(OC)SCN1C(=O)c2ccccc2C1=O`, the Potency entry in assay [12], in [6] and in [7] was “inactive” each time. The molecule was called inactive in assay [2]. Also, the Potency in assay [3] was 15.5 µM (active); in [5], 0.776 µM (active).
As to `C[C@]12CC[C@@H]3c4ccc(OC(=O)N(CCCl)CCCl)cc4CC[C@H]3[C@@H]1CC[C@@H]2O`, the Potency entry in [12], in assay [3], in assay [4], in assay [5], in [6] and in assay [7] was “inactive” in each case. The call in assay [13] and in [14] was inactive.
Consider `CC(C)OC(=O)OCOP(=O)(CO[C@H](C)Cn1cnc2c(N)ncnc21)OCOC(=O)OC(C)C`, for which the Potency is 0.0152 µM (active) in assay [15] and 0.0192 µM (active) in assay [16].
